Source: the supplement of paper PMC8728848
Shown is part of a subset that was picked to be rich in the strongest signals.

Experiments:
Experiment in all cases: glycan array binding signal (z-score within array); higher = stronger binding
Conditions in all cases: glycan notation: IUPAC condensed, linker removed
[1] = biological target: Fuc(a1-2)Gal6S(b1-3)GlcNAc6S
In short: (§1)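 Arrays were curated from the Consortium for Functional Glycomics database, 3228 in total, and kept only where the protein sequence was available. Binding is expressed as a within-array Z-score. This score was averaged across arrays of the same protein sequence at different concentrations or buffers and across linkers, and negative values can be read as non-binding.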

[2] = biological target: Fuc(a1-2)[Gal(a1-3)]Gal(b1-3)GlcNAc(b1-2)Man(a1-3)[Fuc(a1-2)[Gal(a1-3)]Gal(b1-3)GlcNAc(b1-2)Man(a1-6)]Man(b1-4)GlcNAc(b1-4)[Fuc(a1-6)]GlcNAc
In short: as §1

[3] = biological target: Fuc(a1-2)[GalNAc(a1-3)]Gal(b1-4)[Fuc(a1-3)]GlcNAc(b1-3)GalNAc
In short: as §1

[4] = biological target: Fuc(a1-3)[Gal(b1-4)]GlcNAc
In short: as §1

[5] = biological target: Fuc(a1-3)[Gal(b1-4)]GlcNAc(b1-3)Gal(b1-4)[Fuc(a1-3)]GlcNAc
In short: as §1

[6] = biological target: Fuc(a1-3)[Gal(b1-4)]GlcNAc(b1-3)Gal(b1-4)[Fuc(a1-3)]GlcNAc(b1-3)Gal(b1-4)[Fuc(a1-3)]GlcNAc
In short: as §1

[7] = biological target: Gal(a1-4)Gal(b1-4)GlcNAc(b1-2)Man(a1-3)[Gal(a1-4)Gal(b1-4)GlcNAc(b1-2)Man(a1-6)]Man(b1-4)GlcNAc(b1-4)GlcNAc
In short: as §1

Gal(b1-2)Gal = biological target: Gal(b1-2)Gal
In short: as §1

[8] = biological target: Gal(b1-3)[Fuc(a1-4)]GlcNAc(b1-6)GalNAc
In short: as §1

[9] = biological target: Gal(b1-3)[Neu5Ac(a2-6)]GalNAc
In short: as §1

[10] = biological target: Gal(b1-4)GlcNAc(b1-2)Man(a1-3)[Gal(b1-4)GlcNAc(b1-2)Man(a1-6)]Man(b1-4)GlcNAc(b1-4)[Fuc(a1-6)]GlcNAc
In short: as §1

[11] = biological target: Gal(b1-4)GlcNAc(b1-2)Man(a1-6)[Man(a1-3)]Man(b1-4)GlcNAc(b1-4)GlcNAc
In short: as §1

[12] = biological target: Gal(b1-4)GlcNAc(b1-3)Gal(b1-4)GlcNAc
In short: as §1

[13] = biological target: Gal(b1-4)GlcNAc(b1-3)Gal(b1-4)GlcNAc(b1-3)Gal(b1-4)GlcNAc(b1-3)Gal(b1-4)GlcNAc(b1-3)Gal(b1-4)GlcNAc(b1-2)Man(a1-3)[Gal(b1-4)GlcNAc(b1-3)Gal(b1-4)GlcNAc(b1-3)Gal(b1-4)GlcNAc(b1-3)Gal(b1-4)GlcNAc(b1-3)Gal(b1-4)GlcNAc(b1-2)Man(a1-6)]Man(b1-4)GlcNAc(b1-4)GlcNAc
In short: as §1

[14] = biological target: Gal(b1-4)GlcNAc(b1-3)Gal(b1-4)GlcNAc(b1-3)Gal(b1-4)GlcNAc(b1-3)Gal(b1-4)GlcNAc(b1-3)Gal(b1-4)GlcNAc(b1-2)Man(a1-3)[Gal(b1-4)GlcNAc(b1-3)Gal(b1-4)GlcNAc(b1-3)Gal(b1-4)GlcNAc(b1-3)Gal(b1-4)GlcNAc(b1-3)Gal(b1-4)GlcNAc(b1-2)Man(a1-6)]Man(b1-4)GlcNAc(b1-4)[Fuc(a1-6)]GlcNAc
In short: as §1

[15] = biological target: Gal(b1-4)GlcNAc(b1-3)Gal(b1-4)GlcNAc(b1-3)Gal(b1-4)GlcNAc(b1-3)Gal(b1-4)GlcNAc(b1-3)Gal(b1-4)GlcNAc(b1-3)Gal(b1-4)GlcNAc(b1-2)Man(a1-3)[Gal(b1-4)GlcNAc(b1-3)Gal(b1-4)GlcNAc(b1-3)Gal(b1-4)GlcNAc(b1-3)Gal(b1-4)GlcNAc(b1-3)Gal(b1-4)GlcNAc(b1-3)Gal(b1-4)GlcNAc(b1-2)Man(a1-6)]Man(b1-4)GlcNAc(b1-4)GlcNAc
In short: as §1

[16] = biological target: Gal(b1-4)GlcNAc(b1-3)[GlcNAc(b1-6)]Gal(b1-4)GlcNAc
In short: as §1

Gal3S6S(b1-4)GlcNAc6S = biological target: Gal3S6S(b1-4)GlcNAc6S
In short: as §1

Gal4S6S(b1-4)GlcNAc = biological target: Gal4S6S(b1-4)GlcNAc
In short: as §1

Gal6S(b1-3)GlcNAc6S = biological target: Gal6S(b1-3)GlcNAc6S
In short: as §1

GalNAc(b1-4)GlcNAc6S = biological target: GalNAc(b1-4)GlcNAc6S
In short: as §1

GlcA(b1-3)Gal = biological target: GlcA(b1-3)Gal
In short: as §1

[17] = biological target: GlcNAc(b1-2)Man(a1-3)[GlcNAc(b1-4)][GlcNAc(b1-2)Man(a1-6)]Man(b1-4)GlcNAc(b1-4)GlcNAc
In short: as §1

[18] = biological target: GlcNAc(b1-3)Gal(b1-4)GlcNAc
In short: as §1

[19] = biological target: GlcNAc(b1-3)Gal(b1-4)GlcNAc(b1-3)Gal(b1-4)GlcNAc(b1-2)Man(a1-3)[GlcNAc(b1-3)Gal(b1-4)GlcNAc(b1-3)Gal(b1-4)GlcNAc(b1-2)Man(a1-6)]Man(b1-4)GlcNAc(b1-4)GlcNAc
In short: as §1

[20] = biological target: GlcNAc(b1-3)Gal(b1-4)GlcNAc(b1-3)Gal(b1-4)GlcNAc(b1-3)Gal(b1-4)GlcNAc(b1-2)[GlcNAc(b1-3)Gal(b1-4)GlcNAc(b1-3)Gal(b1-4)GlcNAc(b1-3)Gal(b1-4)GlcNAc(b1-6)]Man(a1-6)[GlcNAc(b1-3)Gal(b1-4)GlcNAc(b1-3)Gal(b1-4)GlcNAc(b1-3)Gal(b1-4)GlcNAc(b1-2)Man(a1-3)]Man(b1-4)GlcNAc(b1-4)[Fuc(a1-6)]GlcNAc
In short: as §1

[21] = biological target: GlcNAc(b1-3)Gal(b1-4)GlcNAc(b1-3)Gal(b1-4)GlcNAc(b1-3)Gal(b1-4)GlcNAc(b1-3)Gal(b1-4)GlcNAc(b1-2)Man(a1-3)[GlcNAc(b1-3)Gal(b1-4)GlcNAc(b1-3)Gal(b1-4)GlcNAc(b1-3)Gal(b1-4)GlcNAc(b1-3)Gal(b1-4)GlcNAc(b1-2)Man(a1-6)]Man(b1-4)GlcNAc(b1-4)[Fuc(a1-6)]GlcNAc
In short: as §1

[22] = biological target: Man(a1-2)Man(a1-6)[Man(a1-3)]Man(a1-6)[Man(a1-2)Man(a1-2)Man(a1-3)]Man(b1-4)GlcNAc(b1-4)GlcNAc
In short: as §1

Man(a1-3)[Man(a1-6)]Man = biological target: Man(a1-3)[Man(a1-6)]Man
In short: as §1

[23] = biological target: Man(a1-3)[Man(a1-6)]Man(b1-4)GlcNAc(b1-4)GlcNAc
In short: as §1

[24] = biological target: Neu5Ac(a2-3)Gal(b1-3)GlcNAc(b1-2)[Neu5Ac(a2-3)Gal(b1-3)GlcNAc(b1-4)]Man(a1-6)[Neu5Ac(a2-3)Gal(b1-3)GlcNAc(b1-2)Man(a1-3)]Man(b1-4)GlcNAc(b1-4)GlcNAc
In short: as §1

[25] = biological target: Neu5Ac(a2-3)Gal(b1-3)[Neu5Ac(a2-6)]GalNAc
In short: as §1

[26] = biological target: Neu5Ac(a2-3)Gal(b1-4)GlcNAc(b1-3)Gal
In short: as §1

[27] = biological target: Neu5Ac(a2-3)Gal6S(b1-4)GlcNAc
In short: as §1

[28] = biological target: Neu5Ac(a2-6)Gal(b1-4)GlcNAc(b1-3)Gal(b1-4)GlcNAc(b1-2)Man(a1-3)[Neu5Ac(a2-6)Gal(b1-4)GlcNAc(b1-3)Gal(b1-4)GlcNAc(b1-2)Man(a1-6)]GalNAc
In short: as §1

[29] = biological target: Neu5Ac(a2-6)Gal(b1-4)GlcNAc6S
In short: as §1

[30] = biological target: Neu5Gc(a2-3)Gal(b1-4)GlcNAc(b1-3)Gal(b1-4)GlcNAc(b1-2)Man(a1-3)[Neu5Gc(a2-3)Gal(b1-4)GlcNAc(b1-3)Gal(b1-4)GlcNAc(b1-2)Man(a1-6)]Man(b1-4)GlcNAc(b1-4)GlcNAc
In short: as §1

[31] = biological target: Neu5Gc(b2-6)Gal(b1-4)GlcNAc
In short: as §1

B1: MUB70 (Lactobacillus reuteri) (protein)
chain: CVHVQYIDGETDQMLRQDDLDGYTDETIPYSTAEGIKKFEGDGYELFKDNFPAGEKFDNDDTNDQFYTVIF
In the case of B1, the “glycan array binding signal (z-score)” value [1] is reported as 2.39, the “glycan array binding signal (z-score)” value [2] is reported as -0.317 and the “glycan array binding signal (z-score)” value [3] is reported as -0.274. For the same binder, the “glycan array binding signal (z-score)” value [4] was -0.273, the “glycan array binding signal (z-score)” value [5] was -0.143 and the “glycan array binding signal (z-score)” value [6] was -0.805. The “glycan array binding signal (z-score)” value [7] was 0.445, the “glycan array binding signal (z-score)” value (Gal(b1-2)Gal) was 2.16 and the “glycan array binding signal (z-score)” value [8] was -0.459. For the same binder, the “glycan array binding signal (z-score)” value [9] was 0.618, the “glycan array binding signal (z-score)” value [10] was -0.056 and the “glycan array binding signal (z-score)” value [11] was 0.734. For the same binder, the “glycan array binding signal (z-score)” value [12] was -0.399, the “glycan array binding signal (z-score)” value [13] was 0.479 and the “glycan array binding signal (z-score)” value [14] was 2.07. The “glycan array binding signal (z-score)” value [15] was 2.37, the “glycan array binding signal (z-score)” value [16] was -0.071 and the “glycan array binding signal (z-score)” value (Gal3S6S(b1-4)GlcNAc6S) was 3.78. The “glycan array binding signal (z-score)” value (Gal4S6S(b1-4)GlcNAc) was 1.99, the “glycan array binding signal (z-score)” value (Gal6S(b1-3)GlcNAc6S) was 4.49 and the “glycan array binding signal (z-score)” value (GalNAc(b1-4)GlcNAc6S) was 0.276. For the same binder, the “glycan array binding signal (z-score)” value (GlcA(b1-3)Gal) was -0.592, the “glycan array binding signal (z-score)” value [17] was 0.036 and the “glycan array binding signal (z-score)” value [18] was -0.453. The “glycan array binding signal (z-score)” value [19] was 2.17, the “glycan array binding signal (z-score)” value [20] was 0.94 and the “glycan array binding signal (z-score)” value [21] was 0.523. The “glycan array binding signal (z-score)” value [22] was 0.042, the “glycan array binding signal (z-score)” value (Man(a1-3)[Man(a1-6)]Man) was -0.052 and the “glycan array binding signal (z-score)” value [23] was -0.322. The “glycan array binding signal (z-score)” value [24] was 6.11, the “glycan array binding signal (z-score)” value [25] was 1.18 and the “glycan array binding signal (z-score)” value [26] was 0.155. The “glycan array binding signal (z-score)” value [27] was -0.909, the “glycan array binding signal (z-score)” value [28] was 0.348 and the “glycan array binding signal (z-score)” value [29] was 2.67. For the same binder, the “glycan array binding signal (z-score)” value [30] was 1.95 and the “glycan array binding signal (z-score)” value [31] was 0.109.
